The source of these data is article PMC11006913.

Where a chain is given by its changes, count along the chain named.

Experiment in all cases: PBM; 200 nM protein, PBS
Common to all, as to conditions: dsDNA, one strand shown

The target of experiment [1] is HOXB9 (Homo sapiens, UniProt P17482 171-250, T197M).
Experiment [2] concerns the target T1, PAX4 (Homo sapiens, UniProt O43316 9-242, R200K).
T1 sequence: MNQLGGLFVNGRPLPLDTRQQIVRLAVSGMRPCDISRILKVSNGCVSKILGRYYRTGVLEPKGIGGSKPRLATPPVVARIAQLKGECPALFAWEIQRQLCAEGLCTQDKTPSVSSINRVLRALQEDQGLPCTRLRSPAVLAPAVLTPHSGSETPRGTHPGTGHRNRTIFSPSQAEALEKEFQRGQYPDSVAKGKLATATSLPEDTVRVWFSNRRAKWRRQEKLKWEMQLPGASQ

For experiment [3], the target named is T2, PAX4 (Homo sapiens, UniProt O43316 9-242).
T2 sequence: T1 sequence with K192R

Experiment [4] concerns the target HOXA2 (Homo sapiens, UniProt O43364 129-215, R185T).
For experiment [5], the target named is HOXB9 (Homo sapiens, UniProt P17482 171-250).
Chain of HOXB9 (Homo sapiens, UniProt P17482 171-250) (P17482 171-250): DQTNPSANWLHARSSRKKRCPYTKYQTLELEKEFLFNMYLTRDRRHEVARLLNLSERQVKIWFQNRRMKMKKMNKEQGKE
Experiment [6] deals with ALX3 (Homo sapiens, UniProt O95076 139-225, N203Q).
Chain of ALX3 (Homo sapiens, UniProt O95076 139-225, N203Q) (O95076 139-225 N203Q): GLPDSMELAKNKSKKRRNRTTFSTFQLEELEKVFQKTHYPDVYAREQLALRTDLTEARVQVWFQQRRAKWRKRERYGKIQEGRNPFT
The target of experiment [7] is T3, PAX4 (Homo sapiens, UniProt O43316 9-242, R200Q).
T3 sequence: T1 sequence with K192Q

In experiment [8] the target is HOXA2 (Homo sapiens, UniProt O43364 129-215, R185K).
Chain of HOXA2 (Homo sapiens, UniProt O43364 129-215, R185K) (O43364 129-215 R185K): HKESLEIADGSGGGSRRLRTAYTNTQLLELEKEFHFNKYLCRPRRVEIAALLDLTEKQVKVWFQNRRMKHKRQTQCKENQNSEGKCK
In experiment [9] the target is T4, PAX4 (Homo sapiens, UniProt O43316 9-242, F177V).
T4 sequence: T1 sequence with F169V, K192R

For experiment [10], the target named is ALX3 (Homo sapiens, UniProt O95076 139-225).
Chain of ALX3 (Homo sapiens, UniProt O95076 139-225) (O95076 139-225): as the sequence (O95076 139-225 N203Q) above, with Q65N counted along it
Experiment [11] concerns the target T5, PAX4 (Homo sapiens, UniProt O43316 9-242, F177Y).
T5 sequence: T1 sequence with F169Y, K192R

Experiment [12] concerns the target ALX3 (Homo sapiens, UniProt O95076 139-225, L168Q).
Experiment [13] concerns the target HOXB9 (Homo sapiens, UniProt P17482 171-250, R186Q).
The target in experiment [14] is ALX3 (Homo sapiens, UniProt O95076 139-225, L168V).
Chain of ALX3 (Homo sapiens, UniProt O95076 139-225, L168V) (O95076 139-225 L168V): as the sequence (O95076 139-225 N203Q) above, with L30V, Q65N counted along it
The target in experiment [15] is T6, PAX4 (Homo sapiens, UniProt O43316 9-242, R227W).
T6 sequence: T1 sequence with K192R, R219W

Experiment [16] concerns the target HOXA2 (Homo sapiens, UniProt O43364 129-215, Y150S).
The target of experiment [17] is ALX3 (Homo sapiens, UniProt O95076 139-225, N203S).
Chain of ALX3 (Homo sapiens, UniProt O95076 139-225, N203S) (O95076 139-225 N203S): as the sequence (O95076 139-225 N203Q) above, with Q65S counted along it
Experiment [18] addresses HOXA2 (Homo sapiens, UniProt O43364 129-215).
For experiment [19], the target named is HOXC10 (Homo sapiens, UniProt Q9NYD6 254-340).
Chain of HOXC10 (Homo sapiens, UniProt Q9NYD6 254-340) (Q9NYD6 254-340): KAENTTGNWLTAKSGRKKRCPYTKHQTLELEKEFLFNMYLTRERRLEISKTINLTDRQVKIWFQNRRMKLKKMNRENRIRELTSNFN
The target of the next experiment is ALX4 (Homo sapiens, UniProt Q9H161 200-286, Q225E).
Chain of ALX4 (Q9H161 200-286 Q225E): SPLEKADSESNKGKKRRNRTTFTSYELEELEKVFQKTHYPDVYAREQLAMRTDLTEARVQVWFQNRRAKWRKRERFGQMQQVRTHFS
For experiment [20], the target named is HOXD13 (Homo sapiens, UniProt P35453 263-343, T313R).
Chain of HOXD13 (Homo sapiens, UniProt P35453 263-343, T313R) (P35453 263-343 T313R): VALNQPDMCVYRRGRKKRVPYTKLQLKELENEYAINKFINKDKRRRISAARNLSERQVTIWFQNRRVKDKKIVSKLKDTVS
Experiment [21] addresses HOXD13 (Homo sapiens, UniProt P35453 263-343).
Experiment [22] deals with HOXC10 (Homo sapiens, UniProt Q9NYD6 254-340, K271E).
Chain of HOXC10 (Homo sapiens, UniProt Q9NYD6 254-340, K271E) (Q9NYD6 254-340 K271E): as the sequence (Q9NYD6 254-340) above, with K18E counted along it
Experiment [23] concerns the target HOXD13 (Homo sapiens, UniProt P35453 263-343, T313A).
Experiment [24] has as its target HOXC9 (Homo sapiens, UniProt P31274 178-260, R222W).
The target in experiment [25] is PRRX1 (Homo sapiens, UniProt P54821 80-166, F113S).
Chain of PRRX1 (Homo sapiens, UniProt P54821 80-166, F113S) (P54821 80-166 F113S): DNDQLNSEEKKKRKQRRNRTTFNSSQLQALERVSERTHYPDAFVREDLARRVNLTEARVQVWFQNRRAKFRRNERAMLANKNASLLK
Another experiment concerns the target HOXB6 (Homo sapiens, UniProt P17509 132-218, K202E).
For experiment [26], the target named is HOXC9 (Homo sapiens, UniProt P31274 178-260, R193K).
Chain of HOXC9 (Homo sapiens, UniProt P31274 178-260, R193K) (P31274 178-260 R193K): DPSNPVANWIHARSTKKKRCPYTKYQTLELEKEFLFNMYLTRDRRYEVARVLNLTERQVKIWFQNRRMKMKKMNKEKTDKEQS
Experiment [27] has as its target HOXA7 (Homo sapiens, UniProt P31268 116-202).
In experiment [28] the target is HOXA7 (Homo sapiens, UniProt P31268 116-202, W177C).
Chain of HOXA7 (Homo sapiens, UniProt P31268 116-202, W177C) (P31268 116-202 W177C): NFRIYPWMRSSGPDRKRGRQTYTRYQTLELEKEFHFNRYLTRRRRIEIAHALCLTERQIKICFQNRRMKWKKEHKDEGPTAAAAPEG
Experiment [29] addresses HOXC9 (Homo sapiens, UniProt P31274 178-260, K195R).
Experiment [30] concerns the target HOXC9 (Homo sapiens, UniProt P31274 178-260).
Experiment [31] addresses PRRX1 (Homo sapiens, UniProt P54821 80-166).

Chain of HOXB9 (Homo sapiens, UniProt P17482 171-250, T197M) (P17482 171-250 T197M): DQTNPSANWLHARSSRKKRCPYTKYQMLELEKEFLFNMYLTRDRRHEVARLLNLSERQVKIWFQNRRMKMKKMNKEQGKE
Chain of HOXB6 (P17509 132-218 K202E): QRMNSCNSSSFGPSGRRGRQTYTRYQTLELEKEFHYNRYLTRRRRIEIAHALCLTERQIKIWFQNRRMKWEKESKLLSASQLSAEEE
Chain of HOXC9 (Homo sapiens, UniProt P31274 178-260, R222W) (P31274 178-260 R222W): as the sequence (P31274 178-260 R193K) above, with K16R, R45W counted along it
Chain of HOXB9 (Homo sapiens, UniProt P17482 171-250, R186Q) (P17482 171-250 R186Q): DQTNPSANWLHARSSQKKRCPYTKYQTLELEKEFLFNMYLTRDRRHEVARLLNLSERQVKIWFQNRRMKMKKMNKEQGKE
Chain of ALX3 (Homo sapiens, UniProt O95076 139-225, L168Q) (O95076 139-225 L168Q): as the sequence (O95076 139-225 N203Q) above, with L30Q, Q65N counted along it
Chain of HOXC9 (Homo sapiens, UniProt P31274 178-260) (P31274 178-260): as the sequence (P31274 178-260 R193K) above, with K16R counted along it
Chain of PRRX1 (Homo sapiens, UniProt P54821 80-166) (P54821 80-166): as the sequence (P54821 80-166 F113S) above, with S34F counted along it
Chain of HOXA2 (Homo sapiens, UniProt O43364 129-215, Y150S) (O43364 129-215 Y150S): as the sequence (O43364 129-215 R185K) above, with Y22S, K57R counted along it
Chain of HOXA2 (Homo sapiens, UniProt O43364 129-215) (O43364 129-215): as the sequence (O43364 129-215 R185K) above, with K57R counted along it
Chain of HOXD13 (Homo sapiens, UniProt P35453 263-343, T313A) (P35453 263-343 T313A): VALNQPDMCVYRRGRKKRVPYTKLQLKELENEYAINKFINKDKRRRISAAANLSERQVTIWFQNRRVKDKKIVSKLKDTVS
Chain of HOXA2 (Homo sapiens, UniProt O43364 129-215, R185T) (O43364 129-215 R185T): as the sequence (O43364 129-215 R185K) above, with K57T counted along it
Chain of HOXC9 (Homo sapiens, UniProt P31274 178-260, K195R) (P31274 178-260 K195R): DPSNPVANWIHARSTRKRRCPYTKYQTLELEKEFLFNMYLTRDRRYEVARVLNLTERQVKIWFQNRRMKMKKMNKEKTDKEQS
Chain of HOXA7 (Homo sapiens, UniProt P31268 116-202) (P31268 116-202): as the sequence (P31268 116-202 W177C) above, with C62W counted along it
Chain of HOXD13 (Homo sapiens, UniProt P35453 263-343) (P35453 263-343): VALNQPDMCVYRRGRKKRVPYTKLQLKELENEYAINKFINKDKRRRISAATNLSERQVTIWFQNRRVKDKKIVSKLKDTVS

Regarding AGGCCCCC, the binding signal with HOXB9 [1] is 8.34 upbm affinity estimate (log intensity, higher = more binding, comparable within an allelic series); in the experiment with PAX4 [2] it was 9.04 upbm affinity estimate (log intensity, higher = more binding, comparable within an allelic series); in the experiment with PAX4 [3], 9.05 upbm affinity estimate (log intensity, higher = more binding, comparable within an allelic series); with HOXA2 [4] it was 7.07 upbm affinity estimate (log intensity, higher = more binding, comparable within an allelic series); with HOXB9 [5], 8.29 upbm affinity estimate (log intensity, higher = more binding, comparable within an allelic series); with ALX3 [6] it was 7.63 upbm affinity estimate (log intensity, higher = more binding, comparable within an allelic series). Besides, the binding signal with PAX4 [7] is 9.09 upbm affinity estimate (log intensity, higher = more binding, comparable within an allelic series); in the experiment with HOXA2 [8], 9.91 upbm affinity estimate (log intensity, higher = more binding, comparable within an allelic series); in the experiment with PAX4 [9] it was 8.99 upbm affinity estimate (log intensity, higher = more binding, comparable within an allelic series); with ALX3 [10] it was 7.61 upbm affinity estimate (log intensity, higher = more binding, comparable within an allelic series); with PAX4 [11] it was 8.97 upbm affinity estimate (log intensity, higher = more binding, comparable within an allelic series); in the experiment with ALX3 [12], 7.47 upbm affinity estimate (log intensity, higher = more binding, comparable within an allelic series). Moreover, the binding signal was 8.32 upbm affinity estimate (log intensity, higher = more binding, comparable within an allelic series) with HOXB9 [13]; 7.5 upbm affinity estimate (log intensity, higher = more binding, comparable within an allelic series) with ALX3 [14]; 9.06 upbm affinity estimate (log intensity, higher = more binding, comparable within an allelic series) in the experiment with PAX4 [15]; 10.2 upbm affinity estimate (log intensity, higher = more binding, comparable within an allelic series) in the experiment with HOXA2 [16]; 7.61 upbm affinity estimate (log intensity, higher = more binding, comparable within an allelic series) with ALX3 [17]; 7.21 upbm affinity estimate (log intensity, higher = more binding, comparable within an allelic series) in the experiment with HOXA2 [18].
For the sequence TCAATAAA, the binding signal in the experiment with HOXB9 [1] is 9.75 upbm affinity estimate (log intensity, higher = more binding, comparable within an allelic series); with HOXC10 [19], 12.2 upbm affinity estimate (log intensity, higher = more binding, comparable within an allelic series); with ALX4, 11.2 upbm affinity estimate (log intensity, higher = more binding, comparable within an allelic series); with HOXB9 [5] it was 11.8 upbm affinity estimate (log intensity, higher = more binding, comparable within an allelic series); with HOXD13 [20], 11 upbm affinity estimate (log intensity, higher = more binding, comparable within an allelic series); with HOXD13 [21] it was 12 upbm affinity estimate (log intensity, higher = more binding, comparable within an allelic series). Further, the binding signal in the experiment with HOXC10 [22] is 11.6 upbm affinity estimate (log intensity, higher = more binding, comparable within an allelic series); in the experiment with HOXD13 [23] it was 11.7 upbm affinity estimate (log intensity, higher = more binding, comparable within an allelic series); with HOXB9 [13], 11.5 upbm affinity estimate (log intensity, higher = more binding, comparable within an allelic series); with HOXC9 [24], 11.3 upbm affinity estimate (log intensity, higher = more binding, comparable within an allelic series).
For ATTAAATA, the binding signal with HOXB9 [1] was 10.1 upbm affinity estimate (log intensity, higher = more binding, comparable within an allelic series); with PAX4 [2] it was 11.7 upbm affinity estimate (log intensity, higher = more binding, comparable within an allelic series); with PRRX1 [25] it was 11.1 upbm affinity estimate (log intensity, higher = more binding, comparable within an allelic series); with HOXB6, 10 upbm affinity estimate (log intensity, higher = more binding, comparable within an allelic series); with HOXB9 [5], 11.7 upbm affinity estimate (log intensity, higher = more binding, comparable within an allelic series); with ALX3 [6], 8.66 upbm affinity estimate (log intensity, higher = more binding, comparable within an allelic series). Also, the binding signal with HOXC9 [26] was 12.5 upbm affinity estimate (log intensity, higher = more binding, comparable within an allelic series); with PAX4 [9], 10.8 upbm affinity estimate (log intensity, higher = more binding, comparable within an allelic series); with PAX4 [11], 11.1 upbm affinity estimate (log intensity, higher = more binding, comparable within an allelic series); in the experiment with HOXB9 [13] it was 11.5 upbm affinity estimate (log intensity, higher = more binding, comparable within an allelic series); in the experiment with HOXC9 [24], 11.1 upbm affinity estimate (log intensity, higher = more binding, comparable within an allelic series); in the experiment with PAX4 [15], 11 upbm affinity estimate (log intensity, higher = more binding, comparable within an allelic series). For the same sequence, the binding signal with ALX3 [17] is 8.86 upbm affinity estimate (log intensity, higher = more binding, comparable within an allelic series).
As for AATAATAA, the binding signal is 9.97 upbm affinity estimate (log intensity, higher = more binding, comparable within an allelic series) in the experiment with HOXB9 [1]; 10.8 upbm affinity estimate (log intensity, higher = more binding, comparable within an allelic series) with HOXA7 [27]; 10 upbm affinity estimate (log intensity, higher = more binding, comparable within an allelic series) with HOXB6; 8.58 upbm affinity estimate (log intensity, higher = more binding, comparable within an allelic series) in the experiment with ALX3 [6]; 11.1 upbm affinity estimate (log intensity, higher = more binding, comparable within an allelic series) with HOXC9 [24]; 8.85 upbm affinity estimate (log intensity, higher = more binding, comparable within an allelic series) with HOXA7 [28].
For GGTCCCGA, the binding signal in the experiment with HOXB9 [1] is 8.6 upbm affinity estimate (log intensity, higher = more binding, comparable within an allelic series); with HOXC9 [29], 9.69 upbm affinity estimate (log intensity, higher = more binding, comparable within an allelic series); with HOXB9 [5] it was 8.47 upbm affinity estimate (log intensity, higher = more binding, comparable within an allelic series); in the experiment with HOXC9 [30], 9.62 upbm affinity estimate (log intensity, higher = more binding, comparable within an allelic series); with HOXC9 [26], 9.59 upbm affinity estimate (log intensity, higher = more binding, comparable within an allelic series); in the experiment with HOXB9 [13], 8.44 upbm affinity estimate (log intensity, higher = more binding, comparable within an allelic series). In addition, the binding signal with HOXC9 [24] is 9.74 upbm affinity estimate (log intensity, higher = more binding, comparable within an allelic series).
As for CAGAAGCC, the binding signal with HOXB9 [1] was 8.6 upbm affinity estimate (log intensity, higher = more binding, comparable within an allelic series); with PRRX1 [25] it was 9.41 upbm affinity estimate (log intensity, higher = more binding, comparable within an allelic series); with HOXB9 [5], 8.72 upbm affinity estimate (log intensity, higher = more binding, comparable within an allelic series); in the experiment with HOXB9 [13] it was 8.73 upbm affinity estimate (log intensity, higher = more binding, comparable within an allelic series); with PRRX1 [31], 9.47 upbm affinity estimate (log intensity, higher = more binding, comparable within an allelic series).
Take ATAAATTG: the binding signal in the experiment with HOXB9 [1] was 9.96 upbm affinity estimate (log intensity, higher = more binding, comparable within an allelic series); with HOXB6 it was 10 upbm affinity estimate (log intensity, higher = more binding, comparable within an allelic series); with ALX3 [17], 8.68 upbm affinity estimate (log intensity, higher = more binding, comparable within an allelic series).
